Key:
[1] = target: Serine/threonine-protein kinase MARK2 (Homo sapiens) (UniProt Q7KZI7); conditions: at 1 µM
[2] = target: PAS domain-containing serine/threonine-protein kinase (Homo sapiens) (UniProt Q96RG2); conditions: at 0.1 µM
[3] = target: PAS domain-containing serine/threonine-protein kinase (Homo sapiens) (UniProt Q96RG2); conditions: at 1 µM
[4] = target: Phosphorylase b kinase gamma catalytic chain, skeletal muscle/heart isoform (Homo sapiens) (UniProt Q16816); conditions: at 0.1 µM
[5] = target: Phosphorylase b kinase gamma catalytic chain, skeletal muscle/heart isoform (Homo sapiens) (UniProt Q16816); conditions: at 1 µM
[6] = target: T1, Phosphorylase b kinase gamma catalytic chain, liver/testis isoform (Homo sapiens) (UniProt P15735); conditions: at 0.1 µM
T1 sequence (whole entry): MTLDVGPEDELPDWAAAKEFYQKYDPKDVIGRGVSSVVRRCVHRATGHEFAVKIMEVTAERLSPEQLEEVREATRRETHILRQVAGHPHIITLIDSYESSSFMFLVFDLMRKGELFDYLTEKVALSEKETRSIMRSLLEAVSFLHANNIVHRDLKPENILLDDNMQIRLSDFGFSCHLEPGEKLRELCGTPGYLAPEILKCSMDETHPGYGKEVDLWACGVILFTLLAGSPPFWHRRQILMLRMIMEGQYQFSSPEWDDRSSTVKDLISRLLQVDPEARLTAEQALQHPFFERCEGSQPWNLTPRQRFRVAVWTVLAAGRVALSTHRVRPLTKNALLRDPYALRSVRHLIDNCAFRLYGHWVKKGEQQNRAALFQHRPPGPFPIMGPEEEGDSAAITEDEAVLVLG

[7] = target: T1, Phosphorylase b kinase gamma catalytic chain, liver/testis isoform (Homo sapiens); conditions: at 1 µM
[8] = target: Serine/threonine-protein kinase pim-1 (Homo sapiens) (UniProt P11309); conditions: at 0.1 µM
[9] = target: Serine/threonine-protein kinase pim-1 (Homo sapiens) (UniProt P11309); conditions: at 1 µM
[10] = target: Serine/threonine-protein kinase pim-2 (Homo sapiens) (UniProt Q9P1W9); conditions: at 0.1 µM;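 further: reported value is the mean percent inhibition of PIM2, measured in the GSK PKIS kinase inhibitor set screen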
Chain of Serine/threonine-protein kinase pim-2 (Homo sapiens) (Q9P1W9 whole entry, looked up): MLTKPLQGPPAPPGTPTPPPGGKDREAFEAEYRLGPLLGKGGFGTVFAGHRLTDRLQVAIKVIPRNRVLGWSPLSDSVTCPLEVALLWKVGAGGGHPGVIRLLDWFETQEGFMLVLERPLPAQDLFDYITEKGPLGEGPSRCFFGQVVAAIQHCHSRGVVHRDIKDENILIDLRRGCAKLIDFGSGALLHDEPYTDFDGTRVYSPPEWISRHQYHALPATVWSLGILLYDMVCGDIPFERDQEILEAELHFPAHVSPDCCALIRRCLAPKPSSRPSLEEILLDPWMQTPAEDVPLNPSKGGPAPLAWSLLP

Chain of PAS domain-containing serine/threonine-protein kinase (Homo sapiens) (Q96RG2 whole entry, the tested form may be a part, canonical isoform): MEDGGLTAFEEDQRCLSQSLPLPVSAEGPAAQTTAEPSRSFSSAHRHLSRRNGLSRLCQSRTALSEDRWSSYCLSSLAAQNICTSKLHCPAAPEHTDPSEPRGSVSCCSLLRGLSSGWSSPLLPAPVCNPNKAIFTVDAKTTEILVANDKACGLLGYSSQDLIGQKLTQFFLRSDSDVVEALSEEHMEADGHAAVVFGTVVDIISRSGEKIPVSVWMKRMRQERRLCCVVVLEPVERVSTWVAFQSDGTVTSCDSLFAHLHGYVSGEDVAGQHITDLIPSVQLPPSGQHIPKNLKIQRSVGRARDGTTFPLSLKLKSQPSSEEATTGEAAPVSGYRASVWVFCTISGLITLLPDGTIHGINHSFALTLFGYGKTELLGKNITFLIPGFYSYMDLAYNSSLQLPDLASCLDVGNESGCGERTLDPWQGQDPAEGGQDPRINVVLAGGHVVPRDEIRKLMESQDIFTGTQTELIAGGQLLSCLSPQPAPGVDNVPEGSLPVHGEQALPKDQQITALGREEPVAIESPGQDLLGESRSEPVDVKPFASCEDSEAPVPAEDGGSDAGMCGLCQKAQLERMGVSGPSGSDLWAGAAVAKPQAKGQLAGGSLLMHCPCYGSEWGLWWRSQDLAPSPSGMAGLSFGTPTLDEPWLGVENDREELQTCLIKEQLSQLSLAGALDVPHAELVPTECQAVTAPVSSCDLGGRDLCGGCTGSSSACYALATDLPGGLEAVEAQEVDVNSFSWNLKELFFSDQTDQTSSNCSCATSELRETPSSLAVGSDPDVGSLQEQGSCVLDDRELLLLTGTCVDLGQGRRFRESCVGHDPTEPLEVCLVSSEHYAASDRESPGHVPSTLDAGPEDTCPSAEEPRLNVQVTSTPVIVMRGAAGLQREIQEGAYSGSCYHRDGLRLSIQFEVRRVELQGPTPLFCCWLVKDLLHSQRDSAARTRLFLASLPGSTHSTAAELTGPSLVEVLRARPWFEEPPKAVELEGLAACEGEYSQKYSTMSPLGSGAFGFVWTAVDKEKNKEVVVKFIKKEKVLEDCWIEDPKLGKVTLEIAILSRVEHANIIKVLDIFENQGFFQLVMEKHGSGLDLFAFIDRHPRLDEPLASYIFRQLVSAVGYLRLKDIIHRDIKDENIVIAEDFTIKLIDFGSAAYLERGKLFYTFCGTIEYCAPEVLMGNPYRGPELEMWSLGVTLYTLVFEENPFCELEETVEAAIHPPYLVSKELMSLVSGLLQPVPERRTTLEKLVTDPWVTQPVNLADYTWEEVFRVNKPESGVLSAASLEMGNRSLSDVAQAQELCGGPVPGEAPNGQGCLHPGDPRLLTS
Chain of Serine/threonine-protein kinase MARK2 (Homo sapiens) (Q7KZI7 whole entry, the tested form may be a part): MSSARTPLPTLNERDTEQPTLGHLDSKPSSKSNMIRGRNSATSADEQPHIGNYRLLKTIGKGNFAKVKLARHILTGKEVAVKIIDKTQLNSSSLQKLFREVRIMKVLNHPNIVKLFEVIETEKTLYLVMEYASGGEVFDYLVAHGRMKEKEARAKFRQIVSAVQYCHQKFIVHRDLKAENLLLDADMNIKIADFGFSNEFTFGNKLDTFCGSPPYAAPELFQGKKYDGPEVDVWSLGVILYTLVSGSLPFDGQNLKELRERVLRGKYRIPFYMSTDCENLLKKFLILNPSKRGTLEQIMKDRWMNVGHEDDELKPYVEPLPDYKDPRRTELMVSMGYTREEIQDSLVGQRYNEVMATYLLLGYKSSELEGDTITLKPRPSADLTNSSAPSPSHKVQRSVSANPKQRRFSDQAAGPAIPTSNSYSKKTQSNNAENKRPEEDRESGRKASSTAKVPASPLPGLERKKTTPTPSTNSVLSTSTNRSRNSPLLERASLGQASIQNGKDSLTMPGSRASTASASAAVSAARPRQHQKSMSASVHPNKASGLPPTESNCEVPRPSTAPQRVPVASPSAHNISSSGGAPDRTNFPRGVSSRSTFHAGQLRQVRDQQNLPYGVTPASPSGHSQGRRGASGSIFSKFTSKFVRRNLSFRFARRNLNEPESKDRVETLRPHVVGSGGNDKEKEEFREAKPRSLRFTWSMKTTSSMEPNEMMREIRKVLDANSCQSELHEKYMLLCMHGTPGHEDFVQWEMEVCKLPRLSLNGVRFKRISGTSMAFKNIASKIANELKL
Chain of Phosphorylase b kinase gamma catalytic chain, skeletal muscle/heart isoform (Homo sapiens) (Q16816 whole entry, looked up, canonical isoform): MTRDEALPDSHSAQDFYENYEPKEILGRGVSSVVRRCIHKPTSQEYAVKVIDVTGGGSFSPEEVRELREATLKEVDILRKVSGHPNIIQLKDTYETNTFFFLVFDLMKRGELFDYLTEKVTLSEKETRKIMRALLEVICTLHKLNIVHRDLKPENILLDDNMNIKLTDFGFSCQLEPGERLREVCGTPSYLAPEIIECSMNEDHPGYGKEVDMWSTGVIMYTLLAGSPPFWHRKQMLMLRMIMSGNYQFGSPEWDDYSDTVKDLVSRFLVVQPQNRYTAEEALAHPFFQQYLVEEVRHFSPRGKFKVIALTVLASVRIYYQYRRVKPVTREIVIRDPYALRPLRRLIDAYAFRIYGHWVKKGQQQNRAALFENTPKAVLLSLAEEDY
Chain of Serine/threonine-protein kinase pim-1 (Homo sapiens) (P11309 whole entry, looked up): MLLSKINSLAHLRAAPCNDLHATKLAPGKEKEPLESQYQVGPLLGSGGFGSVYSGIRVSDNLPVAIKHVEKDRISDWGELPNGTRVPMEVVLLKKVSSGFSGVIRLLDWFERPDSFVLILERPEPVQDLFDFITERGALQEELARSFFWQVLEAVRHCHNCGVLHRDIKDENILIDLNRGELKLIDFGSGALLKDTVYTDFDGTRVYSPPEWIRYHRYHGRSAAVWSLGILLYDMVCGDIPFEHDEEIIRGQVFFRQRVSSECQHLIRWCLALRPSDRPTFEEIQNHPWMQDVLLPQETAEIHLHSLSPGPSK

| SMILES | inhibition [1] [%] | inhibition [2] [%] | inhibition [3] [%] | inhibition [4] [%] | inhibition [5] [%] | inhibition [6] [%] | inhibition [7] [%] | inhibition [8] [%] | inhibition [9] [%] | inhibition [10] [%] |
| --- | --- | --- | --- | --- | --- | --- | --- | --- | --- | --- |
| O=C(O[C@H]1CN[C@H](C#Cc2cc3ncnc(Nc4ccc(Cc5ccccc5)cc4)c3s2)C1)N1CCOCC1 | 0.4 | 0.94 | 0.47 | 3.11 | 3.13 | 3.27 | 2.45 | 1.81 | 0.55 | 0.21 |
| CC(C)(CO)CNC(=O)c1ccc2c(c1)/C(=N/Nc1ccc(S(N)(=O)=O)cc1)C(=O)N2 | 32.2 | 1.39 | 0.43 | 6.19 | 29.9 | 0.52 | 3.4 | 2.44 | 18.9 | 0.31 |
| c1ccc(-c2nc3n(c2-c2ccc4c(c2)OCO4)CCC3)nc1 | 1.22 | -5.85 | -0.24 | 3.66 | 2.79 | 1.19 | 0.01 | 0.37 | 0.72 | -0.34 |
| CC1=C(C(=O)Nc2cc(Cl)c3[nH]ncc3c2)C(c2ccc(C(F)(F)F)cc2)CC(=O)N1 (stereo not given) | 5.38 | -0.35 | 0.16 | 3.83 | 6.61 | 3.02 | 4.01 | 0.67 | 0.15 | 0.31 |
| COc1ccc(CNC(=O)c2ccc(-c3cc(-c4nnc(C)o4)ccc3C)cc2)cc1 | 0.82 | 2.29 | 8.41 | 3.84 | 6.56 | 3.12 | 9.31 | 1.62 | 1.96 | 2.9 |
| COC(=O)Nc1nc2ccc(S(=O)(=O)c3ccc(NC(=O)Nc4cc(C(F)(F)F)ccc4F)cc3)cc2[nH]1 | 1.75 | 0.31 | -0.77 | 1.75 | 1.03 | 2.73 | 0.31 | 0.78 | 1.71 | -0.06 |
| COC(=O)Nc1nc2ccc(Oc3ccc(NC(=O)Nc4cccc(Cl)c4)cc3)cc2[nH]1 | 0.42 | 1.55 | 0.95 | 1.88 | 4.58 | 1.21 | 1.57 | -0.68 | -1.08 | -0.32 |
| c1ccc(COc2ccc(Nc3ncnc4ccc(-c5ccco5)cc34)cc2)cc1 | 1.38 | 0.95 | 1.6 | 4.05 | 5.22 | 1.07 | 2.25 | -1.26 | 0.42 | 0.63 |
| COc1ccc(-c2nn3ncccc3c2-c2ccnc(Nc3ccc4c(c3)OCCO4)n2)cc1 | -0.07 | 1.07 | 0.37 | 2.6 | 6.21 | 0.91 | 0.83 | 0.46 | -0.36 | 0.54 |
| COc1cc2ncn(-c3cc(OCc4ccccc4C(F)(F)F)c(C(=O)N(C)C)s3)c2cc1OC | -0.58 | -1.08 | 0.41 | -0.58 | 1.87 | -1.54 | -0.32 | 0.36 | -0.31 | -0.26 |
| COc1cc2c(cc1Nc1nc(Nc3ccsc3C(N)=O)c3cc[nH]c3n1)N(C(=O)CN(C)C)CCC2(C)C | 9 | -1.55 | -1.18 | 18.5 | 62 | 5.83 | 6.91 | 68.4 | 93.3 | 2.12 |
| O=S(=O)(CCNCc1ccc(-c2ccc3ncnc(Nc4ccc(OCc5cccc(F)c5)c(Cl)c4)c3c2)o1)c1ccccc1 | -0.14 | -0.06 | 0.32 | 5.41 | 9.29 | 7.91 | 7.71 | -0.13 | 1.9 | 0.44 |
| FC(F)(F)c1cccc(-c2nn3ncccc3c2-c2ccnc(Nc3ccc4c(c3)OCCO4)n2)c1 | 1.86 | 0.04 | -1.92 | -0.01 | 2.06 | 1.75 | 0.4 | 0.41 | 0.7 | -0.06 |
| CCn1cc(-c2ccnc3[nH]ccc23)c(-c2cccc(NC(=O)Nc3ccc(OCc4ccccc4)cc3)c2)n1 | 1.54 | 0.94 | 1.65 | 1.58 | 4.8 | 1.37 | 1.3 | -0.93 | -1.25 | 0.19 |
| CC(=O)NCc1cccc(C#Cc2cncnc2Nc2ccc(OCc3cccc(F)c3)c(Cl)c2)c1 | 1.33 | -0.91 | -1.6 | 3.33 | 5.96 | -0.18 | -1.04 | 1.13 | 0.22 | 0.41 |
| NC(=O)c1sc(-n2cnc3ccc(C(F)(F)F)cc32)cc1OCc1ccccc1Br | -0.94 | -1.22 | -1.68 | 4.21 | 7.92 | 5.06 | 4.43 | -0.41 | 2.03 | -0.42 |
| Fc1ccc(-c2cc(-c3c[nH]nc3-c3ccccn3)ccn2)cc1 | -2.56 | -0.42 | 0.53 | 5.71 | 9.03 | 5.07 | 8.42 | -0.17 | 0.76 | 0.19 |

| SMILES | inhibition [1] [%] | inhibition [2] [%] | inhibition [3] [%] | inhibition [4] [%] | inhibition [5] [%] | inhibition [6] [%] | inhibition [7] [%] | inhibition [8] [%] | inhibition [9] [%] | inhibition [10] [%] |
| --- | --- | --- | --- | --- | --- | --- | --- | --- | --- | --- |
| Nc1nc(-c2cccc(Cl)c2)c(-c2ccc3ncccc3n2)s1 | -0.63 | 0.04 | 1.47 | 6.45 | 11.3 | 5.42 | 10.1 | 1.14 | 3.59 | -0.44 |
| NS(=O)(=O)c1ccc(Nc2ncc(-c3ccccc3)o2)cc1 | 7.59 | -0.04 | -0.31 | 3.92 | 18.4 | 4.88 | 7.08 | 0.17 | 0.64 | -0.58 |
| COC(=O)c1sc(-n2cnc3cc(OC)c(OC)cc32)cc1OCc1ccccc1C(F)(F)F | 2.26 | -1.52 | -2.77 | 4.45 | 5.4 | 4.03 | 0.9 | 0.49 | 1 | 0.49 |
| NS(=O)(=O)c1ccc(N/N=C2\C(=O)Nc3ccc4ncccc4c32)cc1 | 35.3 | -0.19 | -1.87 | 11.2 | 50 | 3.72 | 14.1 | 1.89 | 15.9 | 1.2 |
| CCn1c(-c2nonc2N)nc2cnc(Oc3cccc(NC(=O)c4ccc(N(C)C)cc4)c3)cc21 | 11 | -0.49 | 1.54 | -0.31 | 2.21 | 1.21 | -0.74 | 0.69 | 8.74 | -0.19 |
| CCc1nn2ncccc2c1-c1ccnc(NC2CC2)n1 | 1.56 | 1.03 | 0.63 | 1.42 | 2.68 | 2.15 | 3.73 | 0.19 | 1.72 | 0.29 |
| COc1ccc(-c2oc3ncnc(N)c3c2-c2ccc(NC(=O)Nc3cc(C(F)(F)F)ccc3F)cc2)cc1 | 0.81 | 1.45 | 4.43 | 4.93 | 16.9 | 6.42 | 9.75 | -0.3 | 0.75 | 0.28 |
| CN1CCC(n2cnc(-c3ccc(F)cc3)c2-c2ccnc(N)n2)CC1 | -0.63 | -0.52 | 1.84 | 1.61 | 5.65 | 2.82 | 2.94 | 2.59 | 19.3 | 0.18 |
| COc1cc(N2CCN(C(C)C)CC2)ccc1Nc1nc(Nc2ccc(F)cc2C(N)=O)c2cc[nH]c2n1 | 39.3 | -0.71 | 2.69 | 58.2 | 78.1 | 19.1 | 64.7 | 3.27 | 25.3 | -0.44 |
| CC(C)COC(=O)c1ccc2c(c1)/C(=C/Nc1ccc(S(N)(=O)=O)cc1)C(=O)N2 | 70.5 | 0.36 | 2.64 | 12.2 | 50.5 | -1.63 | 16.4 | 3.92 | 27.8 | 0.83 |
| N#Cc1c(NC(=O)c2ccc(F)cc2)sc2c1CCCC2 | 0 | -0.36 | 0.96 | 1.21 | 2.76 | 1 | 1.36 | -1.04 | -0.95 | -0.39 |
| Clc1ccc(-c2nn3ncccc3c2-c2ccnc(Nc3ccccc3)n2)cc1 | 0.63 | -0.14 | 0.05 | 1.22 | 3.66 | 0.85 | 0.51 | 0.13 | 0.33 | 0.34 |
| Nc1ncc(-c2cccc(S(N)(=O)=O)c2)c2scc(-c3ccc(F)c(Cl)c3)c12 | 2.5 | 0.62 | 1.05 | 4.52 | 5.24 | 6.23 | 6.66 | 0.81 | 0.67 | 0.52 |
| CNC(=O)c1cc(-c2ccc(F)cc2)cc(-c2ccc(S(=O)(=O)N3CCCC3)cc2)c1N | 1.52 | 0.47 | -0.16 | 2.9 | 4.24 | 3.8 | 3.18 | 0.06 | 0.44 | -0.39 |
| CCn1c(-c2nonc2N)nc2c(C#CC(C)(C)O)nc(OC[C@H](N)c3ccccc3)cc21 | 18.1 | -0.65 | 8.04 | 2.23 | -1.37 | 2.76 | 5.27 | 1.54 | 3.63 | 0.71 |
| COc1ccc(-c2cc3c(N)ncnc3o2)cc1 | 3.33 | 1.26 | 0.48 | 0.47 | 2.53 | -1.54 | -2.23 | -1.06 | 2.3 | 0.27 |
| CC(=O)Nc1cccc(C#Cc2cncnc2Nc2ccc(OCc3cccc(F)c3)c(Cl)c2)c1 | 0.33 | 1.37 | -0.46 | 0.65 | 1.71 | 3.82 | 1.55 | 1.32 | 0.75 | 0.84 |

— ChEMBL document CHEMBL1961873, “Compounds: GSK PKIS; Assays: Nanosyn kinase panel” (2012)
